Experimental findings from PubChem BioAssay are described below.

Calls of active or inactive are those of the source. Unless noted, the rule behind the calls is not given here.

Assay [1] in a line: HepG2 liver cancer cell viability effects, profiling panel, resazurin fluorescence, 24 h, PK04 Diversity Set (AID 1172). Note: test concentration not given here. The settings on record: higher = more signal. For orientation: The colour change of resazurin is a common sign of viable cells or microbes.
Assay [2] is described as follows: basal S. cerevisiae growth modulation, no modifier, primary screen, OD600, strain BY4716, 24 h, basal condition (AID 1173). The following applies: OD600, 24 h, higher = more signal, called active from +8 up or from −8 down.
Assay [3] can be described thus: MM1S myeloma cell viability, profiling panel, resazurin fluorescence, basal, 24 h, PK04 Diversity Set (AID 1174).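 Note: MM1S multiple myeloma cell line; test concentration not given here.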 The following applies: higher = more signal, called active from +8 up or from −8 down.
The target in assay [4] is Dihydroorotate dehydrogenase (quinone), mitochondrial (Plasmodium falciparum (isolate 3D7)) (UniProt Q08210). The assay can be described thus: PfDHODH enzyme inhibitors, primary screen, biochemical, C-terminal His tag, absorbance 600 nm (AID 1175).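 Note: recombinant parasite enzyme with a five histidine tag at its C terminus; test concentration not given here.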 The settings on record: DCIP absorbance 600 nm, higher = more signal, called active from +8 up or from −8 down.
Dihydroorotate dehydrogenase (quinone), mitochondrial (Plasmodium falciparum (isolate 3D7)), sequence (Q08210 whole entry, looked up): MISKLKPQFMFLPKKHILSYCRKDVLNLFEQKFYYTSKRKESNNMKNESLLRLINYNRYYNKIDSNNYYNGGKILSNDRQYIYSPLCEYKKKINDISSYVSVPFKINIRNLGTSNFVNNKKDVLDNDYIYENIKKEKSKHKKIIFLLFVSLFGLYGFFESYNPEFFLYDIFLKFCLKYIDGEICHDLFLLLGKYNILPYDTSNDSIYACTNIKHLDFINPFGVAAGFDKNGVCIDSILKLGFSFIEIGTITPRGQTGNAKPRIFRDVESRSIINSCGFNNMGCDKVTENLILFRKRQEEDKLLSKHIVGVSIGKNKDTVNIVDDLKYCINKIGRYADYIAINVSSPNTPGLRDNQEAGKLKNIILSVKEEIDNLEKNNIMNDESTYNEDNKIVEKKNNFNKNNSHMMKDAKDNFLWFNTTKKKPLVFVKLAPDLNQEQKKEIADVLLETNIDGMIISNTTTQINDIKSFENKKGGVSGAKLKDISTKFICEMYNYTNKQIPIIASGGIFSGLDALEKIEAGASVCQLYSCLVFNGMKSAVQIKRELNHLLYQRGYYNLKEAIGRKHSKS
A short description of assay [5]: P. aeruginosa biofilm formation inhibitors, primary screen, strain PAO1, LB-PBS medium, absorbance 600 nm (AID 1176). Note: test concentration not given here. The following applies: P. aeruginosa PAO1 growth/biofilm, A600, 12 h; higher = more signal.
Assay [6] is described as follows: S. cerevisiae RM11-1a growth modifiers, primary screen, strain RM11-1a, OD600, basal, 24 h (AID 1177).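 Note: cultures grown under basal conditions with no added stressor; test concentration not given here.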 The following applies: OD600, 24 h, higher = more signal, called active from +8 up or from −8 down.
A short description of assay [7]: E. coli acrAB mutant growth effects, primary screen, E. coli filamentation inducers, strain DRC39, OD650, 24 h (AID 1178).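 Note: growth measured as culture turbidity by optical density at 650 nm; test concentration not given here.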 The settings on record: higher = more signal, called active from +8 up or from −8 down.
Assay [8] in a line: E. coli acrAB mutant growth effects, primary screen, E. coli filamentation inducers, strain DRC39, OD650, 48 h (AID 1179).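 Note: screen aims at cell division blockers that make cells filament.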 The following applies: E. coli DRC39 delta-acrAB growth, higher = more signal, called active from +8 up or from −8 down.
The nature of assay [9]: RPMI8226 myeloma cell viability, profiling panel, resazurin fluorescence, basal, 24 h, PK04 Diversity Set (AID 1180).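 Note: RPMI8826 multiple myeloma cell line at 5000 cells per well; test concentration not given here.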 The following applies: higher = more signal.
Assay [10] deals with E3 ubiquitin-protein ligase XIAP (Homo sapiens) (UniProt P98170). The assay can be described thus: XIAP binders, primary screen, biophysical, small-molecule microarray, fluorescence 635 nm (AID 1181).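 Note: score merges 667 nm emission and signal to noise over triplicate slides.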 The following applies: small-molecule microarray binding, higher = more signal.
E3 ubiquitin-protein ligase XIAP (Homo sapiens), sequence (P98170 whole entry, looked up): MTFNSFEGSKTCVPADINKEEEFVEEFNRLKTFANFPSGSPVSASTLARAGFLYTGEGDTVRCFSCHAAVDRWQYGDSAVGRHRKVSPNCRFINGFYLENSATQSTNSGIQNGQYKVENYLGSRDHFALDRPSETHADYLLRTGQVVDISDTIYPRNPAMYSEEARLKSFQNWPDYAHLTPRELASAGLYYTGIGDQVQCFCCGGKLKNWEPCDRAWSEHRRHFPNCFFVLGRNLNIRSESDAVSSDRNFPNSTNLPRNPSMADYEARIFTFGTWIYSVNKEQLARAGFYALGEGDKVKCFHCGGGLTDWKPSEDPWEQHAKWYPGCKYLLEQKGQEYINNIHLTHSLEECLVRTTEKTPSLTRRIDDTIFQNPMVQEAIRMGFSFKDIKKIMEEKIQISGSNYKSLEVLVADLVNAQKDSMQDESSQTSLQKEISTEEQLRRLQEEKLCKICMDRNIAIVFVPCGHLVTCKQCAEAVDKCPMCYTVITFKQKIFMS

`C[N+](C)(C)CCCC[C@@H]1NC(=O)[C@H]2C[C@@H](C(=O)O)[C@@H](c3ccc(O)cc3)N2C1=O`: the z-score is 0.363 in assay [1]; -1.58 (inactive) in [2]; 1.03 (inactive) in [3]; 0.475 (inactive) in [5]; -0.944 (inactive) in [6]; 1.38 (inactive) in [7]. The z-score in assay [8] is 1.57 (inactive); in assay [9], 0.925. Moreover, the composite z-score was -0.406 (inactive) in assay [4] and -0.0595 in assay [10].

Turning to `CCOC(=O)C[C@H]1[C@H](OC(=O)c2ccccc2-c2ccccc2)[C@@H](NC(=O)CC(C)C)c2cc(OCCCO)ccc2N1C(=O)c1ccccc1`, the z-score in assay [1] was 0.928; in assay [2], -1.04 (inactive); in [3] it was 0.351 (inactive); in assay [5] it was 0.13 (inactive); in assay [6] it was -0.71 (inactive); in assay [7], 1.51 (inactive). The z-score in assay [8] was 0.973 (inactive); in [9] it was -0.503. Besides, the composite z-score in assay [4] was -0.6 (inactive); in [10], 0.0412.

Consider `COC(=O)[C@@]1(Cc2ccccc2)[C@H]2c3cc(C(=O)N(C)C)n(CCF)c3C[C@H]2CN1C(=O)c1ccccc1`, for which the z-score in [1] is -0.537; in [2], 1.34 (inactive); in assay [3], -0.878 (inactive); in assay [5] it was 0.715 (inactive); in assay [6], 0.155 (inactive); in assay [7], -0.407 (inactive). For the same molecule, the figures for the z-score in assay [8] and in [9] were 0.0857 (inactive) and -0.329, respectively. Also, the composite z-score was 0.288 (inactive) in assay [4] and 0.0635 in assay [10].

As to `O=C(N1CCOCC1)[C@]1(CCS(=O)(=O)c2ccccc2)N=C(c2ccc(OCCCO)cc2)O[C@@H]1c1ccccc1`, the z-score in assay [1] is 0.945; in [2], 1.14 (inactive); in assay [3] it was 0.564 (inactive); in assay [5] it was -0.981 (inactive); in [6], 2.17 (inactive); in assay [7] it was 2.71 (inactive). For the same molecule, the values for the z-score in assay [8] and in [9] were 0.546 (inactive) and 0.413, respectively. The composite z-score in assay [4] was 2.06 (inactive); in assay [10], 0.0379.

Turning to `COC(=O)[C@@]1(Cc2ccc(OC)cc2)[C@@H]2[C@@H](CC(=O)[C@H]2CC(=O)C(=O)N(C)C)CN1C(=O)c1ccccc1`, the z-score in [1] was -0.54; in assay [2], 1.05 (inactive); in assay [3] it was -2.89 (inactive); in assay [5], 1.02 (inactive); in [6], 0.415 (inactive); in [7] it was 0.243 (inactive). Moreover, the z-score was 0.358 (inactive) in assay [8] and -4.19 in assay [9]. Further, the composite z-score is -0.284 (inactive) in assay [4] and 0.489 in assay [10].

As for `O=C1C2C=CC(C(O)C3CC=CCC3)N(Nc3ccc([N+](=O)[O-])cc3)C2C(=O)N1c1ccccc1` (stereo not given), the z-score in assay [1] is -0.681; in [2] it was -0.541 (inactive); in assay [3], -0.428 (inactive); in [5] it was 1.29 (inactive); in assay [6], -0.0935 (inactive); in assay [7], -0.544 (inactive). Besides, the z-score is -0.861 (inactive) in [8] and -0.617 in assay [9]. The composite z-score in assay [4] is 0.354 (inactive); in assay [10] it was 0.26.

For the molecule `O=C1c2ccccc2[C@](Cc2ccccc2I)(C(=O)NCCN2CCOCC2)[C@H](c2ccc(CO)cc2)N1Cc1ccccc1C(F)(F)F`, the z-score is -0.936 in assay [1]; -1.14 (inactive) in [2]; -0.269 (inactive) in assay [3]; 0.0435 (inactive) in assay [5]; -0.538 (inactive) in [6]; 0.0398 (inactive) in assay [7]. The z-score was -0.46 (inactive) in [8] and -0.606 in assay [9]. The composite z-score in [4] was -0.584 (inactive); in assay [10], -0.0095.

Take `CCOC(=O)C[C@H]1[C@H](OC(=O)c2cc3ccccc3oc2=O)[C@@H](NC(=O)Cc2ccc(OC)cc2)c2cc(OCCCO)ccc2N1C(=O)Cc1ccc(OC)cc1`: the z-score in [1] was 1.04; in assay [2], -3.03 (inactive); in assay [3], 1.26 (inactive); in [5], -0.234 (inactive); in [6], -1.01 (inactive); in [7] it was 1.76 (inactive). Besides, the values for the z-score in assay [8] and in assay [9] were 0.248 (inactive) and 0.918, respectively. The composite z-score in assay [4] is -0.317 (inactive); in [10], 0.177.

Take `O=C1C2C=CC(C(O)C(c3ccccc3)c3ccccc3)N(Nc3ccccc3F)C2C(=O)N1c1ccccc1` (stereo not given): the z-score in [1] was -0.353; in assay [2] it was -0.704 (inactive); in [3], -0.813 (inactive); in [5] it was 0.34 (inactive); in assay [6], 1.52 (inactive); in assay [7], -0.872 (inactive). Moreover, the z-score is -0.82 (inactive) in assay [8] and -1.32 in assay [9]. For the same molecule, the composite z-score was 1.68 (inactive) in [4] and 0.0617 in assay [10].

Take `C=C(CCCC)/C(=C/C[C@@H](OC(C)=O)c1ccc(OCCO)cc1)c1cc(C(=O)OC)ccc1OC`: the z-score is 0.353 in assay [1]; -0.107 (inactive) in assay [2]; -1.36 (inactive) in [3]; 0.862 (inactive) in assay [5]; -0.319 (inactive) in [6]; 0.173 (inactive) in [7]. The z-score in [8] was 0.107 (inactive); in assay [9], -0.808. Moreover, the composite z-score in [4] is -2.64 (inactive); in assay [10], -0.0274.

Regarding `Cc1ccc(S(=O)(=O)N2[C@@H](c3ccccc3)C(C(=O)O)=CC[C@H]2c2ccc(F)cc2)cc1`, the z-score in assay [1] is 0.0445; in assay [2], -0.93 (inactive); in assay [3] it was -0.3 (inactive); in assay [5] it was 0.244 (inactive); in [6], -0.069 (inactive); in assay [7] it was -0.0944 (inactive). In addition, the z-score in [8] is 0.0973 (inactive); in [9], -0.858. Also, the composite z-score was -0.667 (inactive) in [4] and 0.142 in assay [10].

Turning to `COCCOC(=O)N1C(=O)[C@@]2(c3cc(C#CCNC(N)=O)ccc31)[C@H](c1ccccc1OCCO)N1[C@H](c3ccccc3)[C@H](c3ccccc3)OC(=O)[C@H]1[C@@H]2C(=O)N1CCCCCCC1`, the z-score in assay [1] is 0.875; in assay [2] it was 1 (inactive); in assay [3] it was 0.723 (inactive); in [5] it was 2.91 (inactive); in assay [6], 1.09 (inactive); in assay [7], -0.256 (inactive). Moreover, the z-score is -0.276 (inactive) in [8] and -0.55 in [9]. In addition, the composite z-score in [4] was -0.321 (inactive); in assay [10], -0.0143.

As to `COCCOC(=O)N1C(=O)[C@@]2(c3cc(C#CCC(C(=O)OC)C(=O)OC)ccc31)[C@H](c1ccc(O)cc1)N1[C@H](c3ccccc3)[C@H](c3ccccc3)OC(=O)[C@H]1[C@@H]2C(=O)N1CCc2cc(OC)c(OC)cc2C1`, the z-score in assay [1] was -0.347; in assay [2], -0.672 (inactive); in assay [3], 0.222 (inactive); in assay [5], 0.008 (inactive); in [6], 0.494 (inactive); in [7], 0.109 (inactive). The z-score is 0.588 (inactive) in assay [8] and -0.92 in [9]. The composite z-score was -0.118 (inactive) in assay [4] and -0.0233 in [10].
